Experimental data as given in PubChem BioAssay AID624111 (Johns Hopkins Ion Channel Center, 2012).
Hit rate of the full screen: of about 4,000 compounds, about 60 (2%) were called active.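 How the source made its calls: active means duplicate-averaged calcium fluorescence ratio at least three times the standard deviation of buffer wells, a nonspecific response in parental cells; inactive means the rest.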 This excerpt belongs to a sample that is enriched for actives.

Assay: calcium flux effects in cells lacking MrgX1 – parental HEK293 cells, Fluo-4 calcium flux, counter-screen for MrgX1 antagonist project, confirmation (AID 624111)
Details: parental HEK293, Fluo-4 calcium fluorescence, FDSS; at 10 µM

Row | Structure (SMILES) | fluorescence ratio F(max-min)/F0
1 | COC(=O)c1sccc1NS(=O)(=O)c1ccc(F)cc1F | inactive
2 | CC1(C)CC2CC(C)(CN2c2ncnc3ccc(Br)cc23)C1 (stereo unspecified) | inactive
3 | CC(=O)N1c2ccc(S(=O)(=O)N3CCCC(C(=O)Nc4cccc(Cl)c4)C3)cc2CC1C (stereo unspecified) | inactive
4 | N#CC1=C(N)Oc2c(sc3ccccc23)C1c1ccco1 (stereo unspecified) | 0.504 (active)
5 | CC1CCCCN1S(=O)(=O)c1ccc(C(=O)Nc2nnc(-c3cccs3)o2)cc1 (stereo unspecified) | inactive
6 | CCCc1[nH]nc2c1C(c1ccc(Br)s1)C(C#N)=C(N)O2 (stereo unspecified) | inactive
7 | Cc1nc2ccccc2cc1OCc1ccc(F)cc1 | inactive
8 | COc1ccc2c(c1)OC(O)(C(F)(F)C(F)F)CC2=O (stereo unspecified) | inactive
9 | COc1ccc(C2SCCN2S(=O)(=O)c2ccccc2)cc1OC (stereo unspecified) | inactive
10 | CN1C(CC(=O)Nc2ccc(Br)cc2)c2ccccc2CC1(C)C (stereo unspecified) | inactive
11 | Cc1ccc2c(c1)c1ncnc(N3CCc4ccccc4C3)c1n2C | inactive
12 | Cc1ccc(Nc2nc(-c3ccc(O)cc3O)cs2)nc1 | inactive
13 | CC1CCN(S(=O)(=O)c2nnc(NC(=O)COc3ccccc3F)s2)CC1 | inactive
14 | COCc1nnc(NC(=O)c2ccc3c(c2)OCO3)s1 | inactive
15 | COc1ccc(C(=O)NC(=S)NNC(=O)c2c(-c3ccccc3)noc2C)cc1 | inactive
16 | O=C(Nc1ccc(Cl)cc1)Nc1ccc(Oc2cccnc2)nc1 | inactive
17 | Cc1ccc(CS(=O)(=O)c2ncc(Cl)c(C(=O)Nc3nnc(C)s3)n2)cc1 | inactive
18 | O=C(c1cccc(S(=O)(=O)Nc2ccccc2Cl)c1)N1CCN(C(=O)c2ccco2)CC1 | inactive
19 | O=C(Nc1nc2c(F)cc(F)cc2s1)C1COc2ccccc2O1 (stereo unspecified) | inactive

Row | Structure (SMILES) | fluorescence ratio F(max-min)/F0
20 | Cc1ccc2c(C)c(C(=O)N(C)CCC3CCCCO3)oc2c1C (stereo unspecified) | inactive
21 | O=C(c1ccc(OC2CCN(C(=O)c3cccnc3)CC2)cc1)N1CCCCCC1 | inactive
22 | CCN(CC)c1ccc(C2C3CCCCC3(O)CCN2CC(=O)Nc2ccccc2)cc1 (stereo unspecified) | inactive
23 | Cc1ccc2nc(-c3ccc(NC(=O)c4cccnc4)cc3)oc2c1 | inactive
24 | Cc1nccn1CCC1CCCCN1C(=O)CCc1nnc(-c2ccsc2)o1 (stereo unspecified) | inactive
25 | C=CCOc1cccc(C2C(C(=O)c3ccc(C)o3)=C(O)C(=O)N2c2nnc(C)s2)c1 (stereo unspecified) | inactive
26 | Cc1nn(-c2ccccc2)c2c1C(c1ccc(F)cc1)C(C#N)=C(N)O2 (stereo unspecified) | inactive
27 | COc1ccc(OC)c(Nc2nc3ccccc3n3cnnc23)c1 | inactive
28 | O=C(C1CCN(S(=O)(=O)c2cnc[nH]2)CC1)N1CCN(Cc2ccc3c(c2)OCO3)CC1 | inactive
29 | Cc1nn(C(=O)c2ccoc2C)c(N)c1-c1ccccc1 | inactive
30 | COc1ccc(-c2cc(C(F)(F)F)nc(S(C)(=O)=O)n2)cc1OC | inactive
31 | COc1ccc([N+](=O)[O-])cc1NC(=O)COC(=O)/C=C/c1ccco1 | inactive
32 | COC(=O)c1c(NC(=O)CN(c2ccc(C)c(C)c2)S(C)(=O)=O)sc2c1CCCC2 | inactive
33 | COc1ccc(C(=O)CSc2n[nH]c(N)n2)cc1 | inactive
34 | CCOC(=O)Cc1csc(SCc2cc(=O)oc3cc(O)ccc23)n1 | inactive
35 | O=C(Cc1ccccn1)c1ccc(O)cc1O | inactive
36 | CC(=O)N(C)c1ccc(NC(=O)C(F)(F)F)cc1 | inactive
37 | CCOC(=O)c1cn(Cc2cccc(C)c2)nn1 | inactive
38 | CCOCc1nnc(NC(=O)CCC2CCCCC2)s1 | inactive

Row | Structure (SMILES) | fluorescence ratio F(max-min)/F0
39 | CCOc1ccc(NC(=O)CCNC(=O)c2ccc(Br)cc2)cc1 | inactive
40 | Cc1ccc2cc(/C=N/Nc3ccc(C(=O)O)cc3)c(Cl)nc2c1 | inactive
41 | Cc1ccc(NC2(C#N)C(=O)Nc3ccccc32)cc1 (stereo unspecified) | inactive
42 | O=C(CC(O)(C(F)(F)F)C(F)(F)F)Nc1ccc(Cl)c(Cl)c1 | inactive
43 | CC(C)CC(=O)N/C(N)=N/c1nc2ccccc2s1 | inactive
44 | Cc1cccc(NC(=O)C(C)N2C(=O)C3C4CC(C(Br)C4Br)C3C2=O)c1 (stereo unspecified) | inactive
45 | CC(=O)Nc1ccc(OC(=O)COc2ccc(Br)cc2)cc1 | inactive
46 | Nc1ccc(Oc2ccc(Cl)cc2)cc1 | inactive
47 | Cc1ccc(C(=O)COC(=O)CCN2C(=O)C3C4CC(C(Br)C4Br)C3C2=O)cc1 (stereo unspecified) | inactive
48 | O=C(c1ccc(O)cc1)c1ccc(C(=O)O)c(C(=O)O)c1 | inactive
49 | COc1ccc(Nc2nc(-c3cccnc3)nc3ccccc23)cn1 | inactive
50 | CCN(C(=O)CSc1nnc2ccccn12)C1CCS(=O)(=O)C1 (stereo unspecified) | inactive
51 | O=C(Cc1nc2ccccc2[nH]c1=O)c1ccc(Cl)cc1 | inactive
52 | COc1ccc(C(=O)Nc2c(N)nc(SCC(=O)N3CCC(C)CC3)[nH]c2=O)cc1OC | inactive
53 | O=C(Nc1cccc(Cl)c1)c1cncn1-c1ccc(F)cc1 | inactive
54 | O=C(Nc1nnc(-c2ccccc2)o1)c1cc(-c2cccs2)nc2ccccc12 | inactive
55 | Cc1ccnc(NC(=O)C(C)N2C(=O)c3ccccc3C2=O)c1 (stereo unspecified) | inactive
56 | O=S(=O)(c1ccc2ccccc2c1)N1CCN(S(=O)(=O)N2CCOCC2)CC1 | inactive
